Data as given in the supplement of paper PMC9337992.
± gives the standard deviation of the averaged measurements.

system: MDAMB436; experiment: cell proliferation (confluence) relative to DMSO control; higher = less growth inhibition; conditions: 5 uM; 6 d
Method: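 Epigenetic chemical probe screen: 15 TNBC cell lines, 500 cells per well in 384-well plates, treated with 5 uM of each of 36 SGC probes for 6 d. Confluency was imaged by IncuCyte ZOOM and normalised to DMSO control wells. Four replicate wells per compound.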

SMILES | cell proliferation [%]
CC(C)N(CCCNC(=O)Nc1ccc(C(C)(C)C)cc1)C[C@H]1O[C@@H](n2cc(Br)c3c(N)ncnc32)[C@H](O)[C@@H]1O | 90.4 ± 6.8
O=C(/C=C/N1C[C@H]2C[C@@H]1CN2c1ccccn1)c1ccccc1O | 95.4 ± 3.6
CCOC(=O)CCNc1cc(N2CCc3ccccc3CC2)nc(-c2ccccn2)n1 | 16.1 ± 3
CCn1cc(-c2cccc(C(F)(F)F)c2)c2sc(C(=N)NC3CCS(=O)(=O)CC3)cc2c1=O | 50.4 ± 30
Cc1cc(=O)n(C)c2cc(N3C(=O)CC[C@H](NS(=O)(=O)CC(C)C)[C@H]3c3ccc(Cl)cc3)ccc12 | 73.3 ± 14
COc1ccccc1S(=O)(=O)Nc1ccc2c(c1)CN(C)C(=O)N2 | 57 ± 5.5
COc1cc(C#N)ccc1S(=O)(=O)Nc1ccc2c(c1)cc(C)c(=O)n2C | 75.5 ± 5.1
CCC(=O)N1CCOc2c(cc(-c3ccc(OC)c(OC)c3)cc2OC[C@H]2CCCN(C)C2)C1 | 72.3 ± 4.5
O=C(NC[C@H](O)CN1CCc2ccccc2C1)c1ccnc(NC2CCC2)c1 | 57.5 ± 18
CC[C@H](C)n1cc(C)c2c(C(=O)NCc3c(C)cc(C)[nH]c3=O)cc(-c3ccc(N4CCNCC4)nc3)cc21 | 89.7 ± 1.7
CCCc1cc(C)n(C)c(=O)c1CN(C)C(=O)c1cc(-c2ccc(N3CCN(C(C)C)CC3)nc2)cc2c1cnn2C(C)C | 96.6 ± 3.2
O=C(NCC(=O)N1CCCC1)Nc1ccc2cnccc2c1 | 79.4 ± 7.8
O=C(c1ccc(C(=O)N2CCC(N3CCCC3)CC2)c(Nc2ccccc2)c1)N1CCC(N2CCCC2)CC1 | 95.2 ± 2.8
COc1cc2c(cc1OCCCN1CCCC1)N=C(N)C21CCC1 | 95.3 ± 6
CC(C)Oc1ccc(-c2c[nH]cc2CN(C)CCN)cc1 | 59.9 ± 20
O=C([C@@H](Cc1cccc(C(F)(F)F)c1)NS(=O)(=O)c1cc(F)c2c(c1)CCNC2)N1CCCC1 | 84.5 ± 12

SMILES | cell proliferation [%]
Cc1nnc2c3ccccc3c(N[C@@H](C)[C@H](c3ccccc3)N(C)C)nn12 [L-moses] | 80.8 ± 11
COc1cc(-c2cn(C)c(=O)c3cnccc23)c(OC)cc1CN(C)C | 77.2 ± 7.8
CCCc1cc(C)[nH]c(=O)c1CNC(=O)c1cc(-c2ccc(N3CCN(C(C)C)CC3)nc2)cc2c1cnn2C(C)C | 71.1 ± 4.1
CCN(C(=O)CO)[C@H]1CN(/C(=N\C#N)Nc2cccc(OC(F)F)c2)N=C1c1ccc(Cl)c(Cl)c1 | 93.5 ± 3.8
CCOC(=O)CCNc1cc(N2CCc3ccccc3CC2)nc(-c2cccnc2)n1 | 94.2 ± 5.3
COc1cc2c(NC3CCN(C(C)C)CC3)nc(C3CCCCC3)nc2cc1OCCCN1CCCC1 | 99.08 ± 0.28
CN(C)[C@H]1CN(C2CCc3cccc(F)c32)C[C@@H]1c1ccc(N2CCN(S(C)(=O)=O)CC2)cc1 (some centres not stated) | 93.7 ± 2.8
CCCOc1ccn2c(C(C)=O)cc(-c3ccccc3S(C)(=O)=O)c2c1 | 81.7 ± 14
Clc1cc2c(NC3CCCC3)nnc(-c3ccncc3)c2cc1Cl | 93.5 ± 1.4
CNCCN1CCC(OCc2ccccc2)CC1 | 76.5 ± 6.8
CC(C)Oc1ccc(-c2c[nH]cc2CN(C)CCO)cc1 | 84.9 ± 4.5
COc1ccccc1C(=O)Nc1cc2c(cc1N1CCCC1)n(C)c(=O)n2C | 77 ± 3.6
Cn1cc(CCn2cnc(-c3cnn(C)c3)c2-c2ccc(C#N)cc2)cn1 | 83.2 ± 14
CCCc1cc(C)[nH]c(=O)c1CNC(=O)c1cc(-c2ccnc(N3CCN(C)CC3)c2)cc2c1cnn2C(C)C | 90.2 ± 6.6
COc1c(C)cc(NC(=O)c2nn(Cc3ccc(F)cc3)c3c2CN(C(=O)c2ccc[nH]2)C[C@]3(C)C(N)=O)cc1C | 69.4 ± 14
COc1ccc(CCc2nc3cc(-c4c(C)noc4C)ccc3n2C[C@H](C)N2CCOCC2)cc1Cl | 57.3 ± 19
